Compounds without any hit were thinned out: in the full panel of roughly 79,000, 15% have a hit. A number with no mark means an inactive call. Active and inactive are the calls of the source. Rule as the data show it: active = growth inhibition above about 70%; inactive = the rest.

A short description of one assay: NCI Yeast Anticancer Drug Screen. Data for the mlh1 strain (AID 171).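 Also: 0% = growth of vehicle-treated control cultures of the same strain.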 The following applies: S. cerevisiae mlh1 strain growth inhibition; at 33.0 µM; stronger effect = higher value. In short, it runs like this:
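Yeast carrying a defined genetic alteration in DNA damage repair or cell cycle control were exposed to test compounds. Growth inhibition was measured relative to vehicle-treated controls.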
For the compound `CN(C)CC(CN(C)C)C(=O)/C=C/c1ccc(Cl)cc1Cl`, the growth inhibition is 99% (active).
In the case of `c1ccc2c(c1)ccn2CCc1c[nH]c2ccccc12`, the growth inhibition is 15%.
Still for that read-out and setting: the result for `Cc1ccccc1NC(=O)c1c(C)oc2c1C(=O)c1ccccc1C2=O` reads -5%; that for `CC(C)OC(=O)NNc1c(Cl)cc(Cl)cc1Cl`, 8%; that for `COc1ccc2nc3cccc([N+](=O)[O-])c3c(NCCNCCO)c2c1`, 80% (active).
The same measure, in the same setting: in the case of `COc1ccc2c(c1)CCCC(Br)C2=O` (stereo not given) it was 78% (active); in that of `CCC(OC(C)=O)C1CC(C(C)C)CCC1C` (stereo not given), 8%.
Still for that read-out and setting: in the case of `O=S(=O)(c1cccc(C(F)(F)F)c1)N1c2ccccc2-n2cccc2C1c1cccnc1` (stereo not given) it was 93% (active); in that of `c1ccc(-c2cc(C3CO3)c3ccccc3n2)cc1` (stereo not given), 73% (active).
In the case of `COc1ccc(/C=C2\SC(=S)N(/C=C3\C(=O)N(c4ccccc4)N=C3C)C2=O)cc1OC`, the growth inhibition was 81% (active).
In the case of `CC1=CC(=C(c2ccc(N)c(C)c2)c2ccc(N)c(C)c2)C=CC1=N`, the growth inhibition was 55%.
Regarding `CC1C(c2ccccc2)SC(=N)N1C` (stereo not given), the growth inhibition is -1%.
The same measure, in the same setting: in the case of `CC(/C=C/c1ccc([N+](=O)[O-])o1)=N/N1CC(CN2CCOCC2)OC1=O` (stereo not given) it was 42%.
Regarding `C=CC(C)(C)N1C(=O)C(C(C)=O)=C(O)C1Cc1c[nH]c2ccccc12` (stereo not given), the growth inhibition was 14%.
Take `O=C1c2cccc3cccc(c23)C(=O)N1CCNCCN1C(=O)c2cccc3cccc(c23)C1=O`: the growth inhibition is 0%.
The same measure, in the same setting: the result for `Cc1ccc([N+](=O)[O-])c2c(NCCC[N+](C)(C)[O-])c3ccccc3nc12` reads -12%.
The same measure, in the same setting: the result for `COC(=O)C(Cc1c[nH]c2ccccc12)N1CN(C)c2ccccc2C1=O` (stereo not given) reads 6%; that for `O=C(/N=N/C(=O)Oc1ccccc1)Oc1ccccc1`, -44%.
As for `COc1cc([C@@H]2c3cc4c(cc3[C@@H](NC(=O)NO)[C@H]3COC(=O)[C@H]23)OCO4)cc(OC)c1O`, the growth inhibition is 2%.
Same read-out and setting: the result for `CCOC(=O)/C(=C/c1cccc(Cl)c1)N(CC)CC` reads 48%; that for `CC(C)OC(=O)NNc1cccc(Cl)c1`, 98% (active).
Turning to `CCC(=O)C1=C(O)c2cc(OC)ccc2CC1C(=O)OC` (stereo not given), the growth inhibition was 10%.
The same measure, in the same setting: the result for `O=S(=O)(NC1CCCC(c2ccccc2)C1)c1ccccc1` (stereo not given) reads 3%; that for `COc1ccc2nc3cccc([N+](=O)[O-])c3c(NCCCCCC(=O)O)c2c1`, 97% (active); that for `CCO/C=C1\SC(=S)N(c2ccc(OCC)cc2)C1=O`, -14%.
The same measure, in the same setting: the result for `COc1cc(OC)c(CSCC(NC(=O)OCC2c3ccccc3-c3ccccc32)C(=O)O)c(OC)c1` (stereo not given) reads 97% (active); that for `COC(=O)c1ccccc1N=NNc1cccc(SC)c1`, 94% (active); that for `CC1=NN(C(=O)c2ccccc2O)C(=O)/C1=C/c1ccco1`, 89% (active).
Same read-out and setting: in the case of `COc1ccccc1NC(=O)c1ccc(Cl)cc1` it was 3%; in that of `CC(C)=CCC/C(C)=C/CN1C(=O)C=CC1=O`, 99% (active).
With `O=C1CSC(c2ccccc2)N1c1ccc(-c2ccc(-n3c(-c4ccccc4)nc4ccccc4c3=O)cc2)cc1` (stereo not given), the growth inhibition is 14%.
The same measure, in the same setting: in the case of `N#CC1OB(O)c2ccccc21` (stereo not given) it was -6%; in that of `O=C(NCCNCCNC(=O)c1cc(-c2ccccc2)nc2ccccc12)c1cc(-c2ccccc2)nc2ccccc12`, -2%; in that of `Brc1ccc(B2Nc3ccccc3N2)cc1`, 28%.
As to `CCOP(=O)(OCC)/C(C#N)=C/c1cccc(Oc2ccccc2)c1`, the growth inhibition is 96% (active).

The assay is the same for the next values; noted with them: S. cerevisiae mlh1 strain growth inhibition; at 100.0 µM; stronger effect = higher value.
Take `CN(C)CC(CN(C)C)C(=O)/C=C/c1ccc(Cl)cc1Cl`: the growth inhibition is 98% (active).
On the same count and under the same terms, in the case of `c1ccc2c(c1)ccn2CCc1c[nH]c2ccccc12` it was 97% (active); in that of `Cc1ccccc1NC(=O)c1c(C)oc2c1C(=O)c1ccccc1C2=O`, 85% (active).
Take `CC(C)OC(=O)NNc1c(Cl)cc(Cl)cc1Cl`: the growth inhibition was 8%.
Turning to `COc1ccc2nc3cccc([N+](=O)[O-])c3c(NCCNCCO)c2c1`, the growth inhibition was 88% (active).
For `COc1ccc2c(c1)CCCC(Br)C2=O` (stereo not given), the growth inhibition is 98% (active).
The same measure, in the same setting: in the case of `CCC(OC(C)=O)C1CC(C(C)C)CCC1C` (stereo not given) it was 54%.
Still for that read-out and setting: in the case of `O=S(=O)(c1cccc(C(F)(F)F)c1)N1c2ccccc2-n2cccc2C1c1cccnc1` (stereo not given) it was 88% (active).
For `c1ccc(-c2cc(C3CO3)c3ccccc3n2)cc1` (stereo not given), the growth inhibition was 99% (active).
For the compound `COc1ccc(/C=C2\SC(=S)N(/C=C3\C(=O)N(c4ccccc4)N=C3C)C2=O)cc1OC`, the growth inhibition is 88% (active).
Take `CC1=CC(=C(c2ccc(N)c(C)c2)c2ccc(N)c(C)c2)C=CC1=N`: the growth inhibition is 96% (active).
Same read-out and setting: the result for `CC1C(c2ccccc2)SC(=N)N1C` (stereo not given) reads -1%; that for `CC(/C=C/c1ccc([N+](=O)[O-])o1)=N/N1CC(CN2CCOCC2)OC1=O` (stereo not given), 91% (active).
With `C=CC(C)(C)N1C(=O)C(C(C)=O)=C(O)C1Cc1c[nH]c2ccccc12` (stereo not given), the growth inhibition was 66%.
Still for that read-out and setting: the result for `O=C1c2cccc3cccc(c23)C(=O)N1CCNCCN1C(=O)c2cccc3cccc(c23)C1=O` reads 2%.
Same read-out and setting: the result for `Cc1ccc([N+](=O)[O-])c2c(NCCC[N+](C)(C)[O-])c3ccccc3nc12` reads 27%.
With `COC(=O)C(Cc1c[nH]c2ccccc12)N1CN(C)c2ccccc2C1=O` (stereo not given), the growth inhibition was 99% (active).
The same measure, in the same setting: the result for `O=C(/N=N/C(=O)Oc1ccccc1)Oc1ccccc1` reads 3%; that for `COc1cc([C@@H]2c3cc4c(cc3[C@@H](NC(=O)NO)[C@H]3COC(=O)[C@H]23)OCO4)cc(OC)c1O`, 7%; that for `CCOC(=O)/C(=C/c1cccc(Cl)c1)N(CC)CC`, 91% (active).
For the compound `CC(C)OC(=O)NNc1cccc(Cl)c1`, the growth inhibition is 99% (active).
Still for that read-out and setting: in the case of `CCC(=O)C1=C(O)c2cc(OC)ccc2CC1C(=O)OC` (stereo not given) it was 26%; in that of `O=S(=O)(NC1CCCC(c2ccccc2)C1)c1ccccc1` (stereo not given), 82% (active); in that of `COc1ccc2nc3cccc([N+](=O)[O-])c3c(NCCCCCC(=O)O)c2c1`, 98% (active).
Same read-out and setting: in the case of `CCO/C=C1\SC(=S)N(c2ccc(OCC)cc2)C1=O` it was -10%.
Regarding `COc1cc(OC)c(CSCC(NC(=O)OCC2c3ccccc3-c3ccccc32)C(=O)O)c(OC)c1` (stereo not given), the growth inhibition was 98% (active).
On the same count and under the same terms, in the case of `COC(=O)c1ccccc1N=NNc1cccc(SC)c1` it was 88% (active); in that of `CC1=NN(C(=O)c2ccccc2O)C(=O)/C1=C/c1ccco1`, 96% (active); in that of `COc1ccccc1NC(=O)c1ccc(Cl)cc1`, 3%.
Turning to `CC(C)=CCC/C(C)=C/CN1C(=O)C=CC1=O`, the growth inhibition is 99% (active).
Consider `O=C1CSC(c2ccccc2)N1c1ccc(-c2ccc(-n3c(-c4ccccc4)nc4ccccc4c3=O)cc2)cc1` (stereo not given), for which the growth inhibition was 54%.
Same read-out and setting: the result for `N#CC1OB(O)c2ccccc21` (stereo not given) reads -7%.
As to `O=C(NCCNCCNC(=O)c1cc(-c2ccccc2)nc2ccccc12)c1cc(-c2ccccc2)nc2ccccc12`, the growth inhibition was -1%.
Same read-out and setting: in the case of `Brc1ccc(B2Nc3ccccc3N2)cc1` it was 44%; in that of `CCOP(=O)(OCC)/C(C#N)=C/c1cccc(Oc2ccccc2)c1`, 97% (active).

The values above are taken from PubChem BioAssay (NCI).
